Measured values: PubChem BioAssay (NCI)
Compounds without any hit were thinned out: in the full panel of roughly 83,000, 20% have a hit.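 Method: cells in 96-well plates; compound added at one concentration; 48 h incubation; percent growth measured; values under 10 scored active.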 Activity calls are given as the source filed them.

Tests used:
Test in all cases: NCI-60 one-dose screen, 48 h (100 = growth as untreated, 0 = no growth, -100 = all killed)
Conditions in all cases: 10 µM unless noted
SR leukemia = tested on: SR leukemia
RPMI-8226 leukemia = tested on: RPMI-8226 leukemia
OVCAR-8 ovarian = tested on: OVCAR-8 ovarian
OVCAR-5 ovarian = tested on: OVCAR-5 ovarian
OVCAR-4 ovarian = tested on: OVCAR-4 ovarian
SK-OV-3 ovarian = tested on: SK-OV-3 ovarian
IGROV1 ovarian = tested on: IGROV1 ovarian
OVCAR-3 ovarian = tested on: OVCAR-3 ovarian
HS 578T breast = tested on: HS 578T breast
NCI/ADR-RES ovarian = tested on: NCI/ADR-RES ovarian
T-47D breast = tested on: T-47D breast
BT-549 breast = tested on: BT-549 breast
MDA-MB-435 melanoma = tested on: MDA-MB-435 melanoma
SW-620 colon = tested on: SW-620 colon
HCT-116 colon = tested on: HCT-116 colon
HCC-2998 colon = tested on: HCC-2998 colon
KM12 colon = tested on: KM12 colon
MCF7 breast = tested on: MCF7 breast

Measured: growth

c1ccc2c(-c3nc4ccccc4[nH]3)cccc2c1
inactive: SR leukemia 12.5% | RPMI-8226 leukemia 33.2% | OVCAR-8 ovarian 47.4% | OVCAR-5 ovarian 62.9% | OVCAR-4 ovarian 77.3% | SK-OV-3 ovarian 30.8% | IGROV1 ovarian 44.1% | OVCAR-3 ovarian 12.2% | HS 578T breast 44.5% | T-47D breast 36% | BT-549 breast 24.3% | SW-620 colon 16.8% | HCT-116 colon 16.7% | HCC-2998 colon 57.5% | KM12 colon 21.8%
active: NCI/ADR-RES ovarian -16.2% | MDA-MB-435 melanoma -19%

Cc1ccc(N/N=C(/C(=O)c2ccc(Cl)cc2)c2nc(C)cc(=O)[nH]2)cc1
inactive: SR leukemia 84.4% | RPMI-8226 leukemia 85.1% | OVCAR-8 ovarian 101% | OVCAR-5 ovarian 122% | OVCAR-4 ovarian 116% | SK-OV-3 ovarian 116% | OVCAR-3 ovarian 95.8% | HS 578T breast 99.9% | NCI/ADR-RES ovarian 103% | MDA-MB-435 melanoma 123% | SW-620 colon 93.7% | MCF7 breast 91% | HCT-116 colon 86.9% | HCC-2998 colon 116% | KM12 colon 115%
active: IGROV1 ovarian 7.59%

c1ccc(CN=C(NCc2ccccc2)NCc2ccccc2)cc1
inactive: SR leukemia 77.4% | RPMI-8226 leukemia 43.5% | OVCAR-8 ovarian 56.4% | OVCAR-5 ovarian 100% | OVCAR-4 ovarian 30.2% | SK-OV-3 ovarian 73.5% | IGROV1 ovarian 60.4% | OVCAR-3 ovarian 51.4% | HS 578T breast 96.7% | T-47D breast 26.3% | BT-549 breast 82.2% | MDA-MB-435 melanoma 66.9% | SW-620 colon 77.3% | MCF7 breast 36.5% | HCT-116 colon 46.4% | KM12 colon 62.6%

CC(=O)Nc1cc(C(c2ccccc2)c2ccccc2)cc(C(c2ccccc2)c2ccccc2)c1C
active: HCT-116 colon 8.02%
inactive: SR leukemia 14.3% | RPMI-8226 leukemia 11.2% | OVCAR-8 ovarian 73.8% | OVCAR-5 ovarian 75.4% | OVCAR-4 ovarian 43.8% | SK-OV-3 ovarian 77% | IGROV1 ovarian 58% | OVCAR-3 ovarian 49.8% | NCI/ADR-RES ovarian 51.8% | T-47D breast 24.9% | BT-549 breast 55.5% | MDA-MB-435 melanoma 63.9% | SW-620 colon 52% | MCF7 breast 41.3% | HCC-2998 colon 64.9% | KM12 colon 50.5%

O=C(CNC(=O)c1cccc2ccccc12)Nc1ccccc1Oc1ccc(O)cc1
inactive: SR leukemia 30.4% [5 µM] | RPMI-8226 leukemia 24.2% [5 µM] | OVCAR-8 ovarian 28.4% [5 µM] | OVCAR-5 ovarian 40.3% [5 µM] | OVCAR-4 ovarian 70.4% [5 µM] | SK-OV-3 ovarian 28.9% [5 µM] | IGROV1 ovarian 38% [5 µM] | NCI/ADR-RES ovarian 23.5% [5 µM] | T-47D breast 36.5% [5 µM] | BT-549 breast 58.5% [5 µM] | SW-620 colon 28.9% [5 µM] | MCF7 breast 27.1% [5 µM] | HCT-116 colon 15.9% [5 µM] | HCC-2998 colon 55.6% [5 µM] | KM12 colon 30.1% [5 µM]
active: OVCAR-3 ovarian -6.31% [5 µM] | MDA-MB-435 melanoma -16.1% [5 µM]

CCOC(=O)C1=CCC(n2cc(C)c(=O)[nH]c2=O)O1 (centres undefined)
inactive: SR leukemia 94.8% | RPMI-8226 leukemia 106% | OVCAR-8 ovarian 97.9% | OVCAR-5 ovarian 113% | OVCAR-4 ovarian 105% | SK-OV-3 ovarian 109% | IGROV1 ovarian 86.3% | OVCAR-3 ovarian 108% | HS 578T breast 104% | NCI/ADR-RES ovarian 101% | BT-549 breast 120% | MDA-MB-435 melanoma 113% | SW-620 colon 105% | MCF7 breast 119% | HCT-116 colon 102% | HCC-2998 colon 110% | KM12 colon 96%

CC12CCC3C(=CCc4cc(O)ccc43)C1CCC2=O (centres undefined)
inactive: SR leukemia 97.6% | RPMI-8226 leukemia 87.8% | OVCAR-8 ovarian 101% | OVCAR-5 ovarian 102% | OVCAR-4 ovarian 107% | SK-OV-3 ovarian 115% | IGROV1 ovarian 107% | OVCAR-3 ovarian 111% | HS 578T breast 104% | NCI/ADR-RES ovarian 102% | BT-549 breast 99.5% | MDA-MB-435 melanoma 73% | SW-620 colon 106% | MCF7 breast 120% | HCT-116 colon 102% | HCC-2998 colon 111% | KM12 colon 108%

CC[N+](CCCCCCCCCC[N+](CC)(c1ccccn1)c1ccccn1)(c1ccccn1)c1ccccn1
active: SR leukemia -19.8% | RPMI-8226 leukemia 1.5% | OVCAR-8 ovarian 7.02% | SK-OV-3 ovarian 8.24% | IGROV1 ovarian -35.2% | OVCAR-3 ovarian 3.49% | MDA-MB-435 melanoma -15.1% | MCF7 breast 7.81% | HCT-116 colon 9.06% | KM12 colon 5.01%
inactive: OVCAR-5 ovarian 24.1% | OVCAR-4 ovarian 20.5% | HS 578T breast 28.5% | T-47D breast 13.8% | BT-549 breast 19.1% | SW-620 colon 10.1% | HCC-2998 colon 13.3%

COc1cc(NC(=O)NCc2ccco2)ccc1-c1ccc(NC(=O)NCc2ccco2)cc1OC
inactive: SR leukemia 55.6% | RPMI-8226 leukemia 65.2% | OVCAR-8 ovarian 36.7% | OVCAR-5 ovarian 96.5% | OVCAR-4 ovarian 60.9% | SK-OV-3 ovarian 69.9% | IGROV1 ovarian 72.9% | OVCAR-3 ovarian 74% | HS 578T breast 59.4% | NCI/ADR-RES ovarian 91.2% | BT-549 breast 81.7% | MDA-MB-435 melanoma 76.5% | SW-620 colon 72.6% | MCF7 breast 44.7% | HCT-116 colon 35.2% | KM12 colon 47.8%

CCCCCCCCCCNCCSS(=O)(=O)O
inactive: SR leukemia 52.1% | RPMI-8226 leukemia 98.2% | OVCAR-8 ovarian 65.9% | OVCAR-5 ovarian 103% | OVCAR-4 ovarian 102% | SK-OV-3 ovarian 84.8% | IGROV1 ovarian 91.2% | OVCAR-3 ovarian 72.3% | HS 578T breast 52.1% | T-47D breast 88.7% | BT-549 breast 113% | MDA-MB-435 melanoma 62.4% | SW-620 colon 81.8% | MCF7 breast 19.2% | HCT-116 colon 52.9% | HCC-2998 colon 76.4%
active: KM12 colon 4.36%

O=C1c2cc3c(cc2-c2c1c1ccc(Cl)cc1c(=O)n2CCCNCCO)OCO3
active: SR leukemia -43.8% | RPMI-8226 leukemia -30.5% | OVCAR-8 ovarian -64.7% | OVCAR-5 ovarian -78.8% | OVCAR-4 ovarian -64.8% | SK-OV-3 ovarian -8.64% | IGROV1 ovarian -66.7% | OVCAR-3 ovarian -81.1% | HS 578T breast -49.6% | NCI/ADR-RES ovarian -51.1% | BT-549 breast -63.7% | MDA-MB-435 melanoma -85% | SW-620 colon -73.2% | MCF7 breast -73.1% | HCT-116 colon -74.2% | HCC-2998 colon -89% | KM12 colon -78.4%

COC(=O)[C@H](Cc1cn(C)cn1)NC(=O)[C@@H](NC(=O)Nc1cc(C(F)(F)F)cc(C(F)(F)F)c1)C(C)C
active: SR leukemia -33.5% [100 µM] | RPMI-8226 leukemia -42.9% [100 µM] | OVCAR-8 ovarian -80% [100 µM] | OVCAR-5 ovarian -96.1% [100 µM] | OVCAR-4 ovarian -96.5% [100 µM] | SK-OV-3 ovarian -100% [100 µM] | IGROV1 ovarian -70.9% [100 µM] | OVCAR-3 ovarian -97.3% [100 µM] | HS 578T breast 0.492% [100 µM] | NCI/ADR-RES ovarian -21.6% [100 µM] | BT-549 breast -98% [100 µM] | MDA-MB-435 melanoma -87.3% [100 µM] | SW-620 colon -47.5% [100 µM] | MCF7 breast -64.1% [100 µM] | HCT-116 colon -91.6% [100 µM] | HCC-2998 colon -86.7% [100 µM] | KM12 colon -88.7% [100 µM]

COc1ccc2c(c1)CC[C@@H]1[C@@H]2CC[C@]2(C)[C@@H](O)C(=O)C[C@@H]12
inactive: SR leukemia 84.2% | RPMI-8226 leukemia 103% | OVCAR-8 ovarian 101% | OVCAR-5 ovarian 95.8% | OVCAR-4 ovarian 107% | SK-OV-3 ovarian 120% | IGROV1 ovarian 115% | OVCAR-3 ovarian 106% | HS 578T breast 100% | NCI/ADR-RES ovarian 105% | BT-549 breast 103% | MDA-MB-435 melanoma 102% | SW-620 colon 105% | MCF7 breast 129% | HCT-116 colon 99.7% | KM12 colon 110%

O=Cc1ncc(-c2ccc(C(F)(F)F)cc2)c(NC2CCCCCC2)n1
active: SR leukemia -29.1% [100 µM] | RPMI-8226 leukemia -35.1% [100 µM] | OVCAR-8 ovarian -68.2% [100 µM] | OVCAR-5 ovarian -91.8% [100 µM] | OVCAR-4 ovarian -73.8% [100 µM] | SK-OV-3 ovarian -13.7% [100 µM] | IGROV1 ovarian -68.3% [100 µM] | OVCAR-3 ovarian -94.5% [100 µM] | HS 578T breast -39.1% [100 µM] | NCI/ADR-RES ovarian -69.8% [100 µM] | BT-549 breast -93.4% [100 µM] | MDA-MB-435 melanoma -88.1% [100 µM] | SW-620 colon -44.4% [100 µM] | MCF7 breast -86.3% [100 µM] | HCT-116 colon -94.3% [100 µM] | HCC-2998 colon -74.4% [100 µM] | KM12 colon -87.6% [100 µM]

C=CCN(/C=C/CN(CC=C)CC=C)CC=C
inactive: SR leukemia 85.3% | RPMI-8226 leukemia 95.8% | OVCAR-8 ovarian 95.8% | OVCAR-5 ovarian 104% | OVCAR-4 ovarian 91.7% | SK-OV-3 ovarian 103% | IGROV1 ovarian 96.3% | OVCAR-3 ovarian 105% | HS 578T breast 109% | NCI/ADR-RES ovarian 107% | BT-549 breast 100% | MDA-MB-435 melanoma 105% | SW-620 colon 102% | MCF7 breast 97% | HCT-116 colon 102% | HCC-2998 colon 110% | KM12 colon 105%

NS(=O)(=O)c1ccc(-n2ncc3c(NC4CCCCC4)ncnc32)cc1
inactive: SR leukemia 63.1% | RPMI-8226 leukemia 91% | OVCAR-8 ovarian 89.2% | OVCAR-5 ovarian 90.9% | OVCAR-4 ovarian 97.9% | SK-OV-3 ovarian 108% | IGROV1 ovarian 78% | OVCAR-3 ovarian 128% | HS 578T breast 98.8% | T-47D breast 80.4% | BT-549 breast 108% | MDA-MB-435 melanoma 92.5% | SW-620 colon 113% | MCF7 breast 116% | HCT-116 colon 93.6% | HCC-2998 colon 91.5% | KM12 colon 83.6%

O=C1C=CC(=O)N1c1ccccn1
inactive: SR leukemia 79.4% | RPMI-8226 leukemia 113% | OVCAR-8 ovarian 111% | OVCAR-5 ovarian 97.9% | OVCAR-4 ovarian 100% | SK-OV-3 ovarian 115% | IGROV1 ovarian 113% | OVCAR-3 ovarian 119% | HS 578T breast 97.4% | NCI/ADR-RES ovarian 106% | BT-549 breast 104% | MDA-MB-435 melanoma 116% | SW-620 colon 101% | MCF7 breast 100% | HCT-116 colon 96.8% | KM12 colon 107%
